{
  "source": "PubChem BioAssay AID1650",
  "about": "(Southern Research Specialized Biocontainment Screening …, 2009)",
  "note": "Results with a measured potency or affinity are listed apart. Values without a mark were called inactive. The rule behind the calls is not given here.",
  "data": [
    {"test": "mammalian cell viability reduction – secondary assay, cytotoxicity control for West Nile virus antiviral project, dose response (AID 1650)", "details": "Mammalian host cell viability, cytotoxicity counter-screen; series mostly up to 10 µM; viability: at the top concentration", "values": [
      {"smiles": "CCN(CC)S(=O)(=O)c1ccc2c(c1)c(=O)c(C(=O)NCCc1ccc(OC)c(OC)c1)cn2C", "viability": "92.3% [at 20 µM]"},
      {"smiles": "Nc1nonc1-n1nnc(C(=O)N/N=C/c2ccccc2Cl)c1CSc1ccccc1", "viability": "92.5% [at 20 µM]"},
      {"smiles": "Cc1ccc(Nc2nc(N)c([N+](=O)[O-])c(N3CCCC(C)C3)n2)cc1C", "note": "(centres undefined)", "viability": "72.2%"},
      {"smiles": "Cc1cccc(C)c1Nc1nc2ccccc2o1", "viability": "91.1% [at 20 µM]"},
      {"smiles": "Cc1nn(CC(=O)NCc2ccc(OC(C)C)cc2)c(=O)c2cc(-c3ccccc3)nn12", "viability": "89.4% [at 20 µM]"},
      {"smiles": "COc1cc2cc(CN(CCc3ccccc3C)C(=S)NCCCN(C)C)c(=O)[nH]c2cc1OC", "viability": "88.3%"},
      {"smiles": "Cc1ccc(S(=O)(=O)NCc2ccc(C(=O)NCCCN3CCC(Cc4ccccc4)CC3)cc2)cc1", "viability": "82.9% [at 20 µM]"},
      {"smiles": "CCCCCCCCCc1nc2sc3c(c2c(=O)n1NC(=O)c1ccc([N+](=O)[O-])cc1)CC(C)(C)OC3", "viability": "93.4% [at 20 µM]"},
      {"smiles": "CN1CCN(CCCN2c3ccccc3Sc3ccc(C(F)(F)F)cc32)CC1", "viability": "74.9%"},
      {"smiles": "Cn1cc(CN2CCCC(C(=O)Nc3ccc(-c4cccc(F)c4)cc3)C2)cn1", "note": "(centres undefined)", "viability": "86.8%"},
      {"smiles": "CN(C)CCNc1ncnc2c1sc1nc(N3CCCC3)c3c(c12)CC(C)(C)OC3", "viability": "75.1% [at 20 µM]"},
      {"smiles": "Cc1cc(F)ccc1N1CCC(N2CCN(C(C)C)C(CCO)C2)CC1", "note": "(centres undefined)", "viability": "89.4% [at 20 µM]"},
      {"smiles": "CC1CN(C(=O)CCC(=O)NCCCN2CCC(Cc3ccccc3)CC2)c2cc(Cl)ccc2O1", "note": "(centres undefined)", "viability": "80.6% [at 20 µM]"},
      {"smiles": "COc1cc(-c2cc3nc(C)c(C)c(=O)n3[nH]2)cc(OC)c1OC", "viability": "93.8% [at 20 µM]"},
      {"smiles": "CCCCc1nc2ccccc2c(N)c1CCC", "note": "(tested in a mixture with another compound)", "viability": "81.9%"},
      {"smiles": "CN(Cc1ccccc1)c1nc(N)c([N+](=O)[O-])c(Nc2cccc(F)c2)n1", "viability": "82.9% [at 20 µM]"},
      {"smiles": "C=CCNC(=O)c1ccc(-c2nc(-c3ccc(Cl)cc3Cl)cs2)cc1", "viability": "81.2%"},
      {"smiles": "COc1ccc(C2c3c(ncn(CCN4CCOCC4)c3=N)Oc3ccc4ccccc4c32)cc1", "note": "(centres undefined)", "viability": "84.2%"},
      {"smiles": "O=C(NCCCN1CCCC1)c1ccc2c(c1)N(Cc1cccc(Cl)c1)C(=O)c1ccccc1S2=O", "note": "(centres undefined)", "viability": "84.1% [at 20 µM]"},
      {"smiles": "O=C(CN1C(=O)/C(=C/c2ccc(C(F)(F)F)cc2)Sc2ccccc21)NCCCN1CCOCC1", "viability": "84.2%"},
      {"smiles": "CCN(CC)CCCNC(=O)c1[nH]c2ccccc2c1Sc1ccc(Cl)cc1", "viability": "84.4%"},
      {"smiles": "CCOc1ccc(NC(=O)c2c(NC(=O)CN3CCN(C)CC3)sc3c2CCC3)cc1", "viability": "77%"},
      {"smiles": "O=C(Nc1ccc(Nc2ccccc2)cc1)C(Cl)Cl", "viability": "78.6%"},
      {"smiles": "Cc1ccc(S(=O)(=O)N2CCCC2C(=O)Oc2ccccc2)cc1", "note": "(centres undefined)", "viability": "86.8%"},
      {"smiles": "COc1ccc(C2c3ccc4ccccc4c3Oc3ncn(CCO)c(=N)c32)cc1", "note": "(centres undefined)", "viability": "79.2%"},
      {"smiles": "COC(=O)c1ccc(C(=O)Nc2cc(Cl)ccc2Cl)cc1NC(=O)c1ccccc1C", "viability": "72.5% [at 20 µM]"},
      {"smiles": "COc1cc2c(O)c3c(c(-c4ccc5c(c4)OCO5)c2cc1OC)C(=O)OC3", "viability": "79.7% [at 20 µM]"},
      {"smiles": "O=C(COc1ccc(Cl)cc1)NCCSCc1cccc(Cl)c1", "viability": "90.4% [at 20 µM]"},
      {"smiles": "COc1cccc2sc3ccc(NCCC4CCCN4C)cc3c(=O)c12", "note": "(centres undefined)", "viability": "82.8% [at 20 µM]"},
      {"smiles": "COc1ccc2cc(Br)ccc2c1CC(=O)NC1CC(C)(C)NC(C)(C)C1", "viability": "87.9%"},
      {"smiles": "CN1CCN(NC(=O)c2cc(-c3ccc(Cl)s3)nc3ccccc23)CC1", "viability": "74% [at 20 µM]"},
      {"smiles": "CCCCN(CC)CCCNC(=S)Nc1ccc2nc(N3CCN(CC)CC3)cc(C)c2c1", "viability": "80%"},
      {"smiles": "CCCN(CC(=O)Nc1cccc(Br)c1)CC(=O)Nc1ccc(F)c(F)c1F", "viability": "84.9%"},
      {"smiles": "CN1CCCC(n2nc(Cc3ccc(Cl)cc3)c3ccccc3c2=O)CC1", "note": "(centres undefined)", "viability": "83.8%"},
      {"smiles": "O=C(/C=C/c1ccc2c(c1)OCO2)Nc1ccc(Cl)cn1", "viability": "95.4% [at 20 µM]"},
      {"smiles": "COc1cc([C@H]2c3[nH]c4ccccc4c3C[C@H]3C(=O)N4[C@@H](c5cc(OC)c(OC)c(OC)c5)c5[nH]c6ccccc6c5C[C@H]4C(=O)N23)cc(OC)c1OC", "viability": "77.5% [at 20 µM]"},
      {"smiles": "CC(CN1CCCC1)C(=O)NN", "note": "(centres undefined)", "viability": "90.7% [at 20 µM]"},
      {"smiles": "Cc1cc(C)cc(SCc2noc(C(=O)NCCCN3CCOCC3)c2C(=O)NCCCN2CCOCC2)c1", "viability": "83.3%"},
      {"smiles": "CCN(CC)CCCNc1nc(-c2ccccc2)nc2ccccc12", "viability": "81.9%"}
    ]}
  ]
}
